Measurements taken from PubChem BioAssay AID623911 (Vanderbilt High Throughput Screening Facility, 2012).
In all, about 2,100 compounds went through this assay and about 770 (37%) were called active.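 Rule for the calls: active = by-eye trace score of 1 for enhancers or -1 for inhibitors, so actives lie on both sides (some results past the limit were not filed as active); inactive = score 0, or 3 fluorescent, or 4 baseline rise.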 The list shows a part of the results.

target: G protein-activated inward rectifier potassium channel 2 (Homo sapiens) + G protein-activated inward rectifier potassium channel 1 (Homo sapiens) (UniProt P48051+P48549); assay: GIRK1/2 thallium flux modulators, retest, confirmation, cell-based, HEK293 rmGlu8/hGIRK1/2, FluoZin-2 (AID 623911); details: HEK293 rmGlu8/hGIRK1/2, thallium flux FluoZin-2; actives lie on both sides
Sequence (P48051 whole entry, looked up): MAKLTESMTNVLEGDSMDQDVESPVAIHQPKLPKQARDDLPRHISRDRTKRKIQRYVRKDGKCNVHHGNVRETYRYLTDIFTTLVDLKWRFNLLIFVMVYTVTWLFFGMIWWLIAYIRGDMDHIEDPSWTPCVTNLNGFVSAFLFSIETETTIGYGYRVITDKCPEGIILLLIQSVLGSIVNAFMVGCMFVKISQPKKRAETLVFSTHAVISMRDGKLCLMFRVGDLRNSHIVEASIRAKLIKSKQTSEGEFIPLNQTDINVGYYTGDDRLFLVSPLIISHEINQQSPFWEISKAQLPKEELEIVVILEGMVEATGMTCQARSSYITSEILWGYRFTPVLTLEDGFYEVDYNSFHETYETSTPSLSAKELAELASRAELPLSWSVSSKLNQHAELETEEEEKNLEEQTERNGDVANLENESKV
Sequence (P48549 whole entry, looked up): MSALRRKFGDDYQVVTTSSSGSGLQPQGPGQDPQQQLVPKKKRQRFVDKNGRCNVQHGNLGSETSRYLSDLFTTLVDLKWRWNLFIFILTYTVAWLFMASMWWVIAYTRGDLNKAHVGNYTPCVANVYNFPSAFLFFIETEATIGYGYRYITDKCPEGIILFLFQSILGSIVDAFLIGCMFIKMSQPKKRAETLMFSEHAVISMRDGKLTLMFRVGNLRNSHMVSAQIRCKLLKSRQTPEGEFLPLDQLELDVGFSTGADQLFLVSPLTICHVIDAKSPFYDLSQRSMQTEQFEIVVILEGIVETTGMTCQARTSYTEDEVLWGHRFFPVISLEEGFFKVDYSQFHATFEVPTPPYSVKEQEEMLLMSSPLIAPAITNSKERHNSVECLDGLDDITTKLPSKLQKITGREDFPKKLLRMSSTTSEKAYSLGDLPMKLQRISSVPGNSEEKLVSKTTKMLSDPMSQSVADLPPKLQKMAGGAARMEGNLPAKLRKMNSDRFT

| Compound | manual score |
| --- | --- |
| c1ccc2c(CNC3CCCCC3)c[nH]c2c1 | -1 (active) |
| Cn1cccc1CNCCc1ccccc1 | 0 (inactive) |
| Cc1nn(C)cc1/C=C1/CC2C3CC=C4CC(O)CCC4(C)C3CCC2(C)C1=O (stereo not given) | -1 (active) |
| Cc1ccc2nc(N3CCC(C(=O)N4CCC5(CC4)OCCO5)CC3)sc2c1 | 0 (inactive) |
| CC(C)Oc1cc(-n2c(=S)[nH]c3ccccc3c2=O)c(Cl)cc1Cl | 1 (active) |
| O=c1[nH]c(=S)n(CCC2=CCCCC2)c(O)c1C=NCCCn1ccnc1 | 3 (inactive) |
| S=C1CN=C(c2ccccc2Cl)c2cc(Cl)ccc2N1 | 1 (active) |
| CCOC(=O)C(O)(c1ccc(N(CC)S(=O)(=O)c2ccc(C)cc2)cc1)C(F)(F)F (stereo not given) | -1 (active) |
| CC/C(=C\C=C\[C@@H]1C=C[C@@H]2CCC[C@H]2[C@@H]1C(=O)c1ccc[nH]1)[C@@H]1O[C@@H]([C@@H](C)C(=O)O)CC[C@@H]1C | 0 (inactive) |
| CCOC(=O)C1=C(NC(=S)NC(=O)c2ccccc2)c2ccccc2CC12CCCC2 | 0 (inactive) |
| CNC(=O)OCCc1nccn1C | 0 (inactive) |
| Cc1ccc(OCC(=O)NCCN2CCN(C(=O)COc3ccc(C)cc3)CC2)cc1 | 0 (inactive) |
| CC(=NCC1CCCO1)c1c(O)n(-c2ccc(C)cc2)c(=O)[nH]c1=O (stereo not given) | 0 (inactive) |
| CCN1/C(=C\C=C\C2=[N+](CC)c3ccccc3C2(C)C)C(C)(C)c2ccccc21 | 3 (inactive) |
| C=CCOC(=O)COc1cc(C)cc2oc(=O)c3c(c12)CCC3 | 0 (inactive) |
| Nc1c(C(=O)OC2CCCCC2)c2nc3ccccc3nc2n1CC1CCCO1 (stereo not given) | 0 (inactive) |
| CN1/C(=C\C=C\C2=[N+](C)c3ccc4ccccc4c3C2(C)C)C(C)(C)c2ccccc21 | 3 (inactive) |
| CC(C)CCn1c(=O)c(C(=O)Nc2ccccc2S(N)(=O)=O)c(O)c2ccccc21 | 0 (inactive) |

| Compound | manual score |
| --- | --- |
| CCN(CC)CCNCC(=O)Nc1ccc(Cl)cc1C(=O)c1ccccc1 | -1 (active) |
| CC(C)N1C(=O)/C(=C/C=C/c2ccco2)C(=O)N(Cc2ccco2)C1=O | 0 (inactive) |
| O=C(c1ccccc1)c1cn(CC(=O)N2CCOCC2)c2ccccc12 | 0 (inactive) |
| O=C(Nc1ccc(Cl)cc1)Nc1nccs1 | 1 (active) |
| CCCCn1c(C)c(C(=O)OCC)c2c(CN3CCOCC3)c(O)ccc21 | -1 (active) |
| O=C(Cc1ccccc1)N1CCN(C/C=C/c2ccccc2)CC1 | 0 (inactive) |
| Cc1ccc(-c2nc(N(C)C3CCN(C)CC3)c3ccccc3n2)cc1 | 0 (inactive) |
| Fc1ccc(NC2=NCCS2)cc1Cl | 0 (inactive) |
| S=C1CN=C(c2ccccc2)c2cc(Cl)ccc2N1 | 0 (inactive) |
| O=c1cc(C(F)(F)F)c2cc3c4c(c2o1)CCCN4CCC3 | 3 (inactive) |
| C/C(=N\Nc1ccccc1)c1c(O)n(C)c(=O)n(C)c1=O | 0 (inactive) |
| CCN(c1ccc(C(O)(C(=O)OC)C(F)(F)F)cc1)S(=O)(=O)c1ccc(C)cc1 (stereo not given) | -1 (active) |
| O=C(c1cc2ccccn2n1)N1CCC2(CC1)OCCO2 | 0 (inactive) |
| N=c1sc2c(n1Cc1ccccc1)CCCC2 | -1 (active) |
| Cc1ccccc1C1=NCC(=S)Nc2ccc(Cl)cc21 | 0 (inactive) |
| COc1ccc(CC2C(=O)NC(=O)NC2=O)c(OC)c1 | 0 (inactive) |
| COc1cc(-n2c(=S)[nH]c3ccccc3c2=O)c(Cl)cc1Cl | 1 (active) |
